Four compounds from PubChem BioAssay can be followed below.

Several values for one entry are separate records, joined by “and”; a condition that tells them apart may be missing. Identical values can stand only once. Some structures have more than one record in an assay (separate samples or runs), and their calls can disagree. Activity calls are given as the source filed them. Unless noted, the rule behind the calls is not given here.

Test [1] is described as follows: compounds binding Alexa647 anti-His antibody – biochemical, small-molecule microarray, 635 nm fluorescence, artefact control for SMM control protein annotation, primary screen (AID 1128).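 Note: score merges feature fluorescence with signal-to-noise for each printed compound spot.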 The settings on record: higher = more signal.
Test [2] concerns Human papillomavirus type 1a E7 protein (residues 1-88). In words: HPV1a E7 small-molecule binders, primary screen, biochemical, small-molecule microarray, residues 1-88, 635 nm (AID 1129). The settings on record: small-molecule microarray binding, fluorescence 635 nm; higher = more signal.
In test [3] the target is Focal adhesion kinase 1 (Homo sapiens) (UniProt Q05397). As to the kind of experiment: PTK2 protein binding on printed compound slides – biochemical, small-molecule microarray, 635/667 nm fluorescence, BSA, DTT, primary screen (AID 1130).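 Note: composite of spot emission at 667 nm and signal to noise over triplicate slides.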 The settings on record: 635 nm fluorescence, higher = more signal.
Chain of Focal adhesion kinase 1 (Homo sapiens) (Q05397 whole entry, looked up): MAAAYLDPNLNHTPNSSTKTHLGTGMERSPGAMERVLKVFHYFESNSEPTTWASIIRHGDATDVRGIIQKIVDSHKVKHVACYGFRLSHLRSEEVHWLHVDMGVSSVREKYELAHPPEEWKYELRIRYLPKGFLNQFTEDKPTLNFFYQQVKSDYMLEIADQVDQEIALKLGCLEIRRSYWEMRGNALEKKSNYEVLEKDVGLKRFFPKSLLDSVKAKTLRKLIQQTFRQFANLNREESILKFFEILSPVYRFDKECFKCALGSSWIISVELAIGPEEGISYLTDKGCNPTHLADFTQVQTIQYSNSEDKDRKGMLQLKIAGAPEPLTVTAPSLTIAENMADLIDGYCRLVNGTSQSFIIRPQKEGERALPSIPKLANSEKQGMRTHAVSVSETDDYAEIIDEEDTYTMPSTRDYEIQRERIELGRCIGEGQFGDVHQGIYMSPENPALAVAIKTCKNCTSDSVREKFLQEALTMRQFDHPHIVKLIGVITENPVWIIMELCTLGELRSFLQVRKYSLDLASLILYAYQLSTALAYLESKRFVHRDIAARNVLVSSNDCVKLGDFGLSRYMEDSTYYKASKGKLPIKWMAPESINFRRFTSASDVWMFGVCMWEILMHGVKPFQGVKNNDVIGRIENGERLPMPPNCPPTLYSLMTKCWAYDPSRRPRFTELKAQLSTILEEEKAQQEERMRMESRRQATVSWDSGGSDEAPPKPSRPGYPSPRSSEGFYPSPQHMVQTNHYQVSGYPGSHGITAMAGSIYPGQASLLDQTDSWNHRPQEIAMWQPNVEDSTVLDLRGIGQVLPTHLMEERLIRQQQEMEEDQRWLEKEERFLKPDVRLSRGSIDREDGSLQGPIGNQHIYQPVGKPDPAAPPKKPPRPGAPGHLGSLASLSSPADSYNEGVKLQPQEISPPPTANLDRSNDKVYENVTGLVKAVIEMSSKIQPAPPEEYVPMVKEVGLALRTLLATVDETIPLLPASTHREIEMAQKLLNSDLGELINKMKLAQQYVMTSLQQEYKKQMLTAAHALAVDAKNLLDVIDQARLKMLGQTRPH
Test [4] deals with Fibrinogen (Alexa647-labelled). As to the kind of experiment: Alexa647-fibrinogen binding to printed small molecules – biochemical, small-molecule microarray, 635/667 nm fluorescence, artefact control for SMM control-protein annotation, profiling panel (AID 1131).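 Note: z-score merges 667 nm fluorescence with per-spot signal-to-noise over triplicate slides.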 The settings on record: fibrinogen-A647 binding fluorescence, higher = more signal.
The target of test [5] is Follistatin (Homo sapiens) (UniProt P19883). As to the kind of experiment: FST protein binding to printed compounds – biochemical, small-molecule microarray, 635/667 nm fluorescence, primary screen (AID 1132). As to conditions: 635 nm fluorescence, higher = more signal.
Chain of Follistatin (Homo sapiens) (P19883 whole entry, looked up): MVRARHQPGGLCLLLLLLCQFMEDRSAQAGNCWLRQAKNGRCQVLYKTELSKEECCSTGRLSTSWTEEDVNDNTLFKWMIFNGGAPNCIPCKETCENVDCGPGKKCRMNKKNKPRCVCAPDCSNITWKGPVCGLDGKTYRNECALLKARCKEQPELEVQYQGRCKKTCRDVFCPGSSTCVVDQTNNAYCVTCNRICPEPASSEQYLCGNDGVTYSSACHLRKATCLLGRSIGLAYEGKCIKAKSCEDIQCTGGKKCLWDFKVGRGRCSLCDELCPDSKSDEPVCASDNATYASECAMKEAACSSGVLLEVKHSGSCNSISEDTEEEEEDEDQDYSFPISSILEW
The target of test [6] is Fibroblast growth factor 2 (Homo sapiens) (UniProt P09038). In words: basic fibroblast growth factor binding to printed compounds – biochemical, small-molecule microarray, 635/667 nm fluorescence, primary screen (AID 1133). The settings on record: FGF2, fluorescence 635/667, higher = more signal.
Chain of Fibroblast growth factor 2 (Homo sapiens) (P09038 whole entry, looked up): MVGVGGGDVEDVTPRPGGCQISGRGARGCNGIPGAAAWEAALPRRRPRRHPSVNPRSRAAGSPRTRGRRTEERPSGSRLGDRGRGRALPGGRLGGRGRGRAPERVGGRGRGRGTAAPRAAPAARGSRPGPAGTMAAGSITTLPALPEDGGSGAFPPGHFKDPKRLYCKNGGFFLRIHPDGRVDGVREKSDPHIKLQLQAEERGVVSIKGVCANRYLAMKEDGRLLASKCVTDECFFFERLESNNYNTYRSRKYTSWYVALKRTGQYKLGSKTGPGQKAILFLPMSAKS
Test [7] is described as follows: JC-1 mitochondrial potential readout, lung cancer cells – cell-based, A549, JC-1 fluorescence, basal, 24 h, 100 nL, profiling panel (AID 1138).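 Note: A549 lung adenocarcinoma cells under basal conditions with no added stimulus; test concentration not given here.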 As to conditions: higher = more signal.
Another test concerns Lefty1. As to the kind of experiment: Lefty1 protein binding to printed compounds – biochemical, small-molecule microarray, 635/667 nm fluorescence, primary screen (AID 1139). The settings on record: fluorescence 635/667, higher = more signal.
Test [8] has as its system wheat germ agglutinin (Triticum aestivum), Alexa647-labelled. In words: Alexa647-WGA lectin binding to printed small molecules – biochemical, small-molecule microarray, 635/667 nm fluorescence, artefact control for SMM control-protein annotation, profiling panel (AID 1140).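 Note: score merges 667 nm feature emission with signal to noise over triplicate slides.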 The settings on record: WGA-A647 binding, 635 nm fluorescence, higher = more signal.
For test [9], the target named is Luciferin 4-monooxygenase (Photinus pyralis) (UniProt P08659). As to the kind of experiment: inhibition of purified Photinus pyralis luciferase – biochemical, luminescence, purified enzyme, 2006 set, primary screen (AID 1141).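 Note: cell-free assay with purified firefly luciferase at 100 ng per well in PBS; test concentration not given here.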 As to conditions: purified firefly luciferase, SteadyGlo luminescence, 30 min; higher = more signal, called active from +8 up or from −8 down.
Chain of Luciferin 4-monooxygenase (Photinus pyralis) (P08659 whole entry, looked up): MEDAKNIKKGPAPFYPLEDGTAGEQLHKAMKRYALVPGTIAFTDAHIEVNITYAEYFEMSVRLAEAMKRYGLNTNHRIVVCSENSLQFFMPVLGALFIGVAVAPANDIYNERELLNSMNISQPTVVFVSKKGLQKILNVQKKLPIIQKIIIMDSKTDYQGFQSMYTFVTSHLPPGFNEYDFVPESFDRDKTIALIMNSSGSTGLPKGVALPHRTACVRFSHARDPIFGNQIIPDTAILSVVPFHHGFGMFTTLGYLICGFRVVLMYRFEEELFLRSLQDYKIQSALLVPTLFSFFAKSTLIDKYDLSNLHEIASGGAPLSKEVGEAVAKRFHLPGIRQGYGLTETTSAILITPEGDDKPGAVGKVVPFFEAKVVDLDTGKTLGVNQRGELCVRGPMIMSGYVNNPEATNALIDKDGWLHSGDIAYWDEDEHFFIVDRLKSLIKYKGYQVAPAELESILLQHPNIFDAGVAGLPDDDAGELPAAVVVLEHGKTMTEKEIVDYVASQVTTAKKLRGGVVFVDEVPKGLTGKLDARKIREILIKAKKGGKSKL

Test [10] concerns Wnt5a (protein binding on small-molecule microarray). In words: small molecules binding Wnt5a protein – biophysical, small-molecule microarray, 635/667 nm fluorescence, primary screen (AID 1142).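 Note: fluorescence read at 667 nm with signal to noise per printed feature.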 As to conditions: 635 nm fluorescence, higher = more signal.
Test [11] can be described thus: ATP-based viability of Huh7 replicon cells – cell-based, CellTiter-Glo luminescence, basal, 48 h, cytotoxicity control for HCV replication inhibitor project, primary screen (AID 1143).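 Note: Huh7 hepatoma cells carrying a hepatitis C replication reporter with no stimulus; test concentration not given here.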 As to conditions: higher = more signal, called active from +8 up or from −8 down.
Test [12] can be described thus: Pseudomonas biofilm growth suppression – PAO1 strain, BacTiter-Glo luminescence, LB-PBS, primary screen (AID 1144). The settings on record: P. aeruginosa PAO1 biofilm, 12 h, higher = more signal.
A short description of test [13]: basal CRE-LacZ reporter activity in PC12 – cell-based, unstimulated, primary screen (AID 1145). The settings on record: no forskolin, luminescence, 4.5 h, higher = more signal, called active from +8 up or from −8 down.
A short description of test [14]: forskolin-driven CRE-LacZ activity in PC12 – cell-based, CRE-LacZ reporter, forskolin-stimulated, primary screen (AID 1146).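 Note: PC12 cells with 6xCRE LacZ reporter stimulated by forskolin 10 µM; beta-galactosidase reporter signal reflecting CREB driven transcription.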 As to conditions: luminescence, 4.5 h, higher = more signal, called active from +8 up or from −8 down.
Test [15] deals with Streptavidin (Streptomyces avidinii) (UniProt P22629). In words: compounds binding control protein streptavidin – biophysical, small-molecule microarray, 635/667 nm fluorescence, artefact control for SMM compound annotation, primary screen (AID 1147).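 Note: signal reflects streptavidin binding to arrayed compounds as a control protein.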 The settings on record: higher = more signal.
Chain of Streptavidin (Streptomyces avidinii) (P22629 whole entry, looked up): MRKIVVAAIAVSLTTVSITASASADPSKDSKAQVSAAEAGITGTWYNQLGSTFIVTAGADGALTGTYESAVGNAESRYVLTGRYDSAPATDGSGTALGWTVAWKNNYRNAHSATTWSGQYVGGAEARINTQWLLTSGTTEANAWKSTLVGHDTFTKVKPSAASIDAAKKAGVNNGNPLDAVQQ
The nature of test [16]: probe aInhba binding on compound microarray – biochemical, small-molecule microarray, 635/667 nm fluorescence, primary screen (AID 1148).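 Note: score merges 667nm spot fluorescence with signal-to-noise for antibody binding to printed compounds.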 The settings on record: higher = more signal.
Test [17] concerns the target Torsin-1A (Homo sapiens) (UniProt O14656). In words: TOR1A wild-type binding on microarray – cell lysate, small-molecule microarray, lysate, 635/667 nm, primary screen (AID 1149). The settings on record: COS7 hTOR1A-WT lysate, 635 nm fluorescence, higher = more signal.
Test [18] shares this target. In words: torsin A mutant lysate binding on microarrays – cell lysate, small-molecule microarray, COS7 lysate, 635/667 nm fluorescence, primary screen (AID 1150).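 Note: score pools 667 nm emission and signal to noise measuring lysate protein binding.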 The settings on record: COS7 hTOR1A mutant lysate, 635 nm fluorescence, higher = more signal.
Test [19] has as its system Sonic hedgehog protein (Shh). As to the kind of experiment: Sonic hedgehog microarray binding compounds – biochemical, small-molecule microarray, 635/667 nm fluorescence, primary screen (AID 1151).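 Note: Shh protein binding to compounds spotted on small-molecule microarray slides; score combines spot fluorescence intensity with signal-to-noise across triplicate slides.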 The settings on record: 635 nm fluorescence, higher = more signal.

Chain of Torsin-1A (Homo sapiens) (O14656 whole entry, looked up): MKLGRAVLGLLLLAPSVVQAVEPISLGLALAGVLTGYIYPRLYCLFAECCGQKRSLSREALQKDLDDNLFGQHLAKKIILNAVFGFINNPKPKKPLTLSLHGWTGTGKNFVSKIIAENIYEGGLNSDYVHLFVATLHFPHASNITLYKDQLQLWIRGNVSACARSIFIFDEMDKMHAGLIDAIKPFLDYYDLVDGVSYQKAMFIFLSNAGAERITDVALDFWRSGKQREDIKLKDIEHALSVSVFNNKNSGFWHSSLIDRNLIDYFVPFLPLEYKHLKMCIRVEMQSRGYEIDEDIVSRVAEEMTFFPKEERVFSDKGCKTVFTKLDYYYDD

As for `O=c1n(-c2ccccc2)c(=O)n2n1CC[C@@H]1C(=NOC[C@@H](O)COCc3ccco3)[C@H]3O[C@H]3[C@@H](O)[C@@H]12`, the composite z-score in test [1] is 0.196 and 1.9; in test [2] it was 0.0776 and -0.425; in [3], 0.828 and -0.367; in test [4], -0.309 and -0.105; in test [5], 1.15 and 0.461; in test [6], 1.02 and 0.96. The composite z-score is 1.43 and 0.459 with Lefty1; -0.392 and 0.0106 in test [8]; 0.0145 and -0.152 in [10]; 0.312 and 0.0894 in [15]; -0.0963 and -0.0407 in [16]; 0.716 and 0.965 in the test with Torsin-1A (Homo sapiens) [17]. Further, the composite z-score was 0.289 and 0.457 with Torsin-1A (Homo sapiens) [18]; 1.7 and 0.769 in test [19]. The z-score in [7] was -0.642 and -0.729; in test [9], 0.0662 (inactive) and -0.214 (inactive); in [11], -2.38 (inactive) and 1.16 (inactive); in test [12] it was -0.58 (inactive) and 0.962 (inactive); in [13] it was 0.875 (inactive) and -0.227 (inactive); in test [14], -0.218 (inactive) and 0.761 (inactive).
As for `C=CC[C@H](O)c1ccc(OCCO)cc1`, the composite z-score in test [1] was 0.185 and 0.0367; in [2], -1.1 and -1.32; in test [3], -1.14 and -0.38; in [4] it was -0.0902 and -3.21; in test [5], 0.519 and 0.726; in test [6], -0.442 and 0.17. Besides, the composite z-score with Lefty1 is -0.748 and -0.0547; in test [8], 0.542 and 0.645; in [10], -0.0223 and -0.614; in [15], -0.893 and -1.41; in test [16], -0.0371 and -0.497; with Torsin-1A (Homo sapiens) [17], -0.646 and -1.69. Moreover, the composite z-score with Torsin-1A (Homo sapiens) [18] is -0.0897 and -1.66; in test [19], -0.125 and 0.891. Also, the z-score in test [7] was -0.441 and 0.564; in test [9] it was -1.15 (inactive) and -1.17 (inactive); in test [11], -1.36 (inactive) and -0.878 (inactive); in test [12], -0.809 (inactive) and -0.0923 (inactive); in test [13], -0.925 (inactive) and 0.18 (inactive); in [14], -0.506 (inactive) and -0.0908 (inactive).
In the case of `COC(=O)[C@@]1(Cc2ccccc2)[C@H]2c3cc(C(=O)N(C)C)n(Cc4ccc(C)c(F)c4F)c3C[C@H]2CN1C(=O)c1ccccc1`, the composite z-score was 1.95 and 1.06 in test [1]; 1.24 and 1.25 in test [2]; 0.73 and 1.04 in test [3]; 0.966 and 1.01 in test [4]; 0.096 and 1.26 in test [5]; -0.824 and -0.149 in test [6]. Also, the composite z-score with Lefty1 was -0.587 and 0.642; in test [8] it was 0.899 and 1.03; in test [10], 0.0409 and 1.51; in [15], 0.367 and 1.93; in [16], 0.122 and 0.787; with Torsin-1A (Homo sapiens) [17] it was 0.399 and 0.7. Besides, the composite z-score in the test with Torsin-1A (Homo sapiens) [18] was 0.272 and 0.365; in [19], -0.678 and -0.165. Moreover, the z-score is -1.17 and -1.14 in test [7]; -1.27 (inactive) and 0.773 (inactive) in [9]; -4.98 (inactive) and -3.53 (inactive) in [11]; -0.796 (inactive) and 0.655 (inactive) in [12]; 31.5 (active) and 0.972 (inactive) in test [13]; 202 (active) and 0.38 (inactive) in test [14].
`COc1ccc(O[C@H]2C=C[C@@H](c3ccccc3)O[C@@H]2COC(=O)CCC(C)=NO[C@H](C)c2cn([C@H](CO)Cc3ccccc3)nn2)cc1`: the composite z-score in [1] is 2.33 and 1.58; in test [2], -0.0422 and 0.437; in [3], 0.142 and -0.0962; in test [4] it was 0.643 and 0.766; in test [5], 0.125 and 0.326; in [6] it was 0.218 and 0.684. The composite z-score with Lefty1 was 0.653 and 0.557; in test [8], 0.207 and 0.223; in test [10], 0.205 and -0.274; in [15], 0.379 and 2.03; in test [16] it was 0.344 and 0.104; with Torsin-1A (Homo sapiens) [17], 0.362 and 0.702. The composite z-score is 0.127 and 0.463 in the test with Torsin-1A (Homo sapiens) [18]; 0.372 and 1.69 in test [19]. Also, the z-score in test [7] is -1.04 and -0.144; in [9], 0.845 (inactive) and -0.59 (inactive); in [11] it was -1.93 (inactive) and -1.7 (inactive); in test [12] it was 0.916 (inactive) and 1.05 (inactive); in [13], 2.66 (inactive) and 1.53 (inactive); in [14], 1.83 (inactive) and 0.775 (inactive).
